# Test results published in PubChem BioAssay.
# “And” between values parts separate entries of the source, which are not always exact repeats. Identical values can stand only once. For some of these results: Entries with a potency or affinity are not part of this list. The source made the active and inactive calls. Unless noted, no stated cut-off is given here; in the data, active means inhibition above about 80%; inactive means the rest.
# How the values were obtained:
# [1] = blockers of polyQ-driven CASP3 activation – cell-based (AID 1583); details: polyglutamine-induced caspase-3 activation, cell assay; stronger effect = higher value;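 tested at 10 µM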
# [2] = yeast 75Q aggregation reduction – 75Q-TubU reporter (AID 1593); details: Yeast 75Q polyglutamine aggregation reporter
# [3] = restoration of touch response, mutant HTT neurons – whole organism, C. elegans mechanosensory neurons, N-terminal huntingtin (AID 1599); details: C. elegans polyQ-huntingtin mechanosensory neurons, stronger effect = higher value
# [4] = blockers of cytochrome c efflux from mitochondria – biochemical, purified mitochondria (AID 1603); details: stronger effect = lower value;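 further: mouse liver mitochondria challenged with calcium chloride; signal normalized to the plate average as 100%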
# [5] = polyglutamine aggregate formation blockers (AID 1604); details: polyglutamine-induced protein aggregation inhibition assay; stronger effect = higher value; tested at 2.5 µM
# [6] = glutamate transport activators, MN-1 cells, MN-1 cell line (AID 1612); details: MN-1 motor neuron cells, stronger effect = higher value;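 further: tested at 1 µM final; 0% = mean of DMSO vehicle wells on each plate; positive means more glutamate uptake than control and negative means less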
# [7] = GFP-Q80 aggregate reduction, neuronal-like cells, cell-based, NGF-treated PC12, GFPQ80 (AID 1614); details: PC12 NGF-treated GFP-polyQ80 inclusion reduction;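 further: lower means fewer inclusions and 0 means no inclusions at all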
# [8] = 75Q-TubH aggregate inhibition, S. cerevisiae, yeast (AID 1616); details: S. cerevisiae 75Q-TubH polyglutamine aggregation suppression; stronger effect = higher value
# [9] = compounds altering circadian rhythm period length – cell-based, LOPAC library, luminescence reporter (AID 2774; call rule not given here;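 further: values are relative to mean of DMSO wells on each plate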); details: circadian reporter cells, at 7 µM, actives lie on both sides
# [10] = antimalarial activity against Dd2 strain (AID 2302;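 active means growth inhibition above 50% at the single 2 µM test dose, taken to imply half-maximal potency below 2 µM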;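 further: 0% = DMSO untreated growth and 100% = chloroquine plus artemisinin killed control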); details: P. falciparum Dd2 in RBCs, LDH growth readout, 72 h; at 2 µM; stronger effect = higher value
# [11] = human hepatoma cell viability loss – ATP luminescence, cytotoxicity control for P. falciparum antimalarial project, primary screen (AID 2303;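 active means inhibition above 50%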;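 further: 0% = DMSO wells and 100% = digitonin-killed cells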); details: HepG2 viability, 24-48 h, at 10 µM, stronger effect = higher value
# [12] = molecular target: L-lactate dehydrogenase (Plasmodium falciparum (isolate CDC / Honduras)) (UniProt Q27743); assay: PfLDH activity inhibition – cell lysate, 3D7 strain, counter-screen for P. falciparum growth inhibition project (AID 2304; call rule not given here;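 further: 0% = vehicle and 100% = reference inhibitor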); details: P. falciparum 3D7 crude extract, LDH APAD/NBT absorbance; at 2 µM; stronger effect = higher value
# Sequence of L-lactate dehydrogenase (Plasmodium falciparum (isolate CDC / Honduras)) (Q27743 whole entry, looked up): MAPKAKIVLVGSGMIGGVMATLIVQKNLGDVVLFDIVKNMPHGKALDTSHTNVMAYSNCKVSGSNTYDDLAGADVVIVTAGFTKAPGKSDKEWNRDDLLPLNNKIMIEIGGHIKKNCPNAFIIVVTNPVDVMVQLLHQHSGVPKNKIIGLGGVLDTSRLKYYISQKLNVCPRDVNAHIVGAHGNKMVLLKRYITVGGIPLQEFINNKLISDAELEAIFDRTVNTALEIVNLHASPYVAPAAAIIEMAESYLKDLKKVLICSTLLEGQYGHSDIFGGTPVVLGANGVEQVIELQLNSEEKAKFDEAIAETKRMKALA
# [13] = inhibition of 3D7 malaria parasite growth – strain 3D7 (AID 2306; call rule not given here;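 further: 0% = DMSO wells and 100% = chloroquine plus artemisinin control wells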); details: P. falciparum 3D7 erythrocytic growth, LDH absorbance, 72 h; at 2 µM; stronger effect = higher value
# [14] = galactose survival enhancers in mitochondrial complex I cybrids – cell-based, galactose medium, ATP luminescence, primary screen (AID 1645843;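 active means z-score of at least 1.8 in each of two replicates, scored against plate mean and spread of sample wells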;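 further: positive z means more ATP and so rescue of galactose-driven cybrid death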); details: complex I mutant cybrid cells, 72 h, stronger effect = higher value
# [15] = growth inhibition, single agent or in combination, cell-based, chromothripsis tumors, cisplatin or BGB combos (AID 1671449); details: LFS_MB_P medulloblastoma cells;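 further: cells exposed for 96 hours; 0% = vehicle DMSO and 100% = killing by high DMSO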
# [16] = growth inhibition, single agent and combos, cell-based, chromothripsis tumors, cisplatin or BGB combos (AID 1671450); details: HDN33 neuroblastoma cells, stronger effect = higher value;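 further: cells exposed to compound for four days; 0% = vehicle DMSO and 100% = cell killing by high DMSO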
# [17] = growth inhibition, single agents and combos, ICB984, cell-based, cisplatin or BGB combos, synergistic combos for chromothripsis tumors (AID 1671451; call rule not given here;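 further: cells exposed for 96 hours before readout; 0% = vehicle DMSO and 100% = killing by high DMSO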); details: ICB984 medulloblastoma cells, drug combinations, stronger effect = higher value
# [18] = growth inhibition, single agents and combos, LFS_MB_1R, cell-based, cisplatin or BGB combos, synergistic combos for chromothripsis tumors (AID 1671452); details: LFS_MB_1R medulloblastoma cells, stronger effect = higher value;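 further: cells exposed for 96 hours before readout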
# [19] = growth inhibition, single agents and combos, HTB85, cell-based, BGB or cisplatin IC20 combos, synergistic combos for chromothripsis tumors (AID 1671453); details: HTB85 osteosarcoma cells, drug combinations, stronger effect = higher value;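 further: cells exposed for 96 hours before readout; 0% = vehicle DMSO and 100% = high DMSO killing control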
# [20] = growth inhibition, single agents and combos, CRL2098, cell-based, BGB or cisplatin IC20 combos, synergistic combos for chromothripsis tumors (AID 1671454); details: CRL2098 osteosarcoma cells, drug combinations, stronger effect = higher value;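 further: cells exposed for 96 h before readout; 0% = vehicle DMSO and 100% = killing by high DMSO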
# [21] = growth inhibition, single agents and combos, HD-MB03, cell-based, BGB or cisplatin IC20 combos, synergistic combos for chromothripsis tumors (AID 1671455; in the data active means inhibition above about 83%;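 further: 0% = vehicle DMSO and 100% = high DMSO as cytotoxic control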); details: HD-MB03 medulloblastoma cells, stronger effect = higher value
# [22] = growth inhibition, single agents and combos, UWB1.289, cell-based, BGB or cisplatin combos, synergistic combos for chromothripsis tumors (AID 1671456); details: UWB1.289 ovarian carcinoma cells, stronger effect = higher value;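 further: cells exposed to compound for four days; 0% = vehicle DMSO and 100% = killing by high DMSO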
# [23] = growth inhibition, single agents and combos, LFS_MB_2R, cell-based, cisplatin combos, synergistic combos for chromothripsis tumors (AID 1671457); details: LFS_MB_2R medulloblastoma cells, stronger effect = higher value;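 further: cells exposed to compound for four days before readout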
# [24] = growth inhibition, MDA-MB-436, cell-based, BGB or cisplatin combos, synergistic combos for chromothripsis tumors (AID 1671458; call rule not given here;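 further: cells exposed for 96 hours; 0% = vehicle DMSO and 100% = killing by high DMSO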); details: MDA-MB-436 breast carcinoma growth inhibition, drug combinations, stronger effect = higher value
# [25] = UWB1.289_BRCA1 ovarian cancer growth, cell-based, BGB or cisplatin combinations (AID 1671459); details: UWB1.289 BRCA1 ovarian carcinoma, drug combinations, stronger effect = higher value
# [26] = drug combination toxicity in non-malignant astrocytes – cell-based, BGB or cisplatin IC20 combos, cytotoxicity control for chromothriptic childhood tumor combination screen (AID 1671460); details: Human astrocytes, viability inhibition, drug combinations, at 0.5 µM, stronger effect = higher value;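 further: cells exposed to compounds for 96 hours before viability readout; 0% = vehicle and 100% = killing control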
# [27] = BT084 cell growth, single and combined drugs, ICGC_MB145, cisplatin and BGB IC40 combos (AID 1671461); details: BT084 medulloblastoma cells, drug combinations, stronger effect = higher value;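 further: cells exposed to drugs for 96 hours; 0% = vehicle DMSO and 100% = high DMSO full killing control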
# [28] = RCMB18 cell growth, single agent and combined, cisplatin and BGB IC40 combos (AID 1671462); details: RCMB18 medulloblastoma cells, stronger effect = higher value;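 further: cells exposed to compound for four days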
# [29] = CRL1545 cell growth, single agent and combined, cisplatin and BGB IC20 combos (AID 1671464); details: CRL1545 osteosarcoma cells, stronger effect = higher value;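 further: cells exposed to compound for 96 hours before readout; 0% = vehicle DMSO and 100% = high DMSO killing control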
# [30] = measured here: combination with BGB IC40, at 0.05 µM
# [31] = measured here: with BGB IC20 combination, at 0.5 µM
# [32] = measured here: with cisplatin IC20 combination, at 0.5 µM
# [33] = measured here: combination with cisplatin, at 0.5 µM
# [34] = measured here: combination with cisplatin, at 5 µM
smiles,measurement,setting,value
CCC1(CCC(C)C)C(=O)NC(=O)NC1=O,inhibition,[1],6.77%
same,score,[2],1.7
same,rescue above control,[3],0.92
same,cytochrome c release ratio,[4],0.96
same,inhibition of aggregation,[5],40.1%
same,glutamate uptake change,[6],-7.2%
same,inclusion score,[7],2
same,aggregation suppression score,[8],1.35
COc1ccc2[nH]cc(CCN(C)C)c2c1,period change,[9],0.045 h (inactive)
C#CCOc1ccc(CC(C)NCC(O)c2cccc(C(F)(F)F)c2)cc1 (configuration not stated),growth inhibition,[10],74% (active) and 84% (active)
same,inhibition,[11],5% (inactive) and 28% (inactive)
same,inhibition,[12],1% (inactive) and -2% (inactive)
same,growth inhibition,[13],90% (active) and 93% (active)
CC(CCCC(C)(C)O)CCNC(C)Cc1ccsc1 (configuration not stated),z-score,[14],-0.475 (inactive)
COc1cc(C2c3cc4c(cc3C(O)C3COC(=O)C23)OCO4)cc(OC)c1OC (configuration not stated),inhibition,"[15]; at 0.5 µM, stronger effect = higher value",9.19% (inactive)
same,inhibition,"[15]; measured here: combination with BGB IC20, at 0.005 µM",-13.4%
same,inhibition,"[15]; measured here: combination with BGB IC40, at 0.005 µM",-36%
same,inhibition,[15]; [30],14.5%
same,inhibition,"[15]; measured here: combination with cisplatin, at 0.5 µM, stronger effect = higher value",-15.6%
same,inhibition,"[15]; measured here: combination with cisplatin, at 5 µM, stronger effect = higher value",45.9%
same,inhibition,"[16]; BGB combo, at 5 µM",67.6%
same,inhibition,[16]; at 0.5 µM,76.5% (inactive)
same,inhibition,"[16]; cisplatin combo, at 5 µM",70.5%
same,inhibition,[16]; [31],69.9%
same,inhibition,[16]; [32],66.6%
same,inhibition,"[16]; single agent, at 5 µM",91.8%
same,inhibition,"[17]; BGB IC20 combo, at 0.005 µM",44.2%
same,inhibition,"[17]; BGB IC40 combo, at 0.005 µM",19.6%
same,inhibition,"[17]; BGB IC40 combo, at 0.05 µM",10.9%
same,inhibition,[17]; at 0.5 µM,-21.6% (inactive)
same,inhibition,"[17]; cisplatin combo, at 0.05 µM",7.4%
same,inhibition,"[17]; cisplatin combo, at 0.5 µM",-22.1%
same,inhibition,"[17]; cisplatin combo, at 5 µM",19.8%
same,inhibition,"[17]; measured here: 5 uM single agent, at 5 µM",19.6%
same,inhibition,[18]; at 0.5 µM,38.7% (inactive)
same,inhibition,[18]; [30],42.5%
same,inhibition,[18]; [33],54.6%
same,inhibition,[18]; [34],60.9%
same,inhibition,[19]; at 0.5 µM,72.2% (inactive)
same,inhibition,"[19]; measured here: with BGB IC20, at 0.5 µM",55.2%
same,inhibition,"[19]; measured here: with BGB IC20, at 5 µM",54%
same,inhibition,"[19]; measured here: with cisplatin IC20, at 0.5 µM",72.6%
same,inhibition,"[19]; measured here: with cisplatin IC20, at 5 µM",73%
same,inhibition,"[19]; single agent, at 5 µM",89.8%
same,inhibition,[20]; at 0.5 µM,38.6% (inactive)
same,inhibition,"[20]; measured here: combination with BGB at IC20, at 0.5 µM",34.3%
same,inhibition,"[20]; measured here: combination with cisplatin at IC20, at 0.5 µM",46.2%
same,inhibition,[21]; at 0.5 µM,83.8% (active)
same,inhibition,"[21]; measured here: combo with BGB at IC20, at 0.5 µM",82.3%
same,inhibition,"[21]; measured here: combo with cisplatin at IC20, at 0.5 µM",76.1%
same,inhibition,[22]; at 0.5 µM,44.8% (inactive)
same,inhibition,"[22]; measured here: inhibition with BGB combination, at 0.05 µM",11.9%
same,inhibition,"[22]; measured here: inhibition with cisplatin combination, at 0.05 µM",39.3%
same,inhibition,[23]; at 0.5 µM,33.5% (inactive)
same,inhibition,[23]; [33],48.6%
same,inhibition,[23]; [34],47.1%
same,inhibition,[24]; at 0.5 µM,69.7% (inactive)
same,inhibition,"[24]; measured here: BGB combination, at 0.5 µM",58.4%
same,inhibition,"[24]; measured here: BGB combination, at 5 µM",53.6%
same,inhibition,"[24]; measured here: cisplatin combination, at 0.5 µM",72.1%
same,inhibition,"[24]; measured here: cisplatin combination, at 5 µM",74.9%
same,inhibition,"[25]; BGB combination, concentration series, at 5 µM",71.3%
same,inhibition,[25]; at 0.5 µM,57.4% (inactive)
same,inhibition,"[25]; cisplatin combination, concentration series, at 5 µM",70.5%
same,inhibition,[26],85.4% (active)
same,inhibition,[26]; measured here: combo with BGB IC20,85.6%
same,inhibition,[26]; measured here: combo with cisplatin IC20,76.9%
same,inhibition,[27]; at 0.5 µM,45.2% (inactive)
same,inhibition,"[27]; cisplatin combination, at 0.5 µM",43.7%
same,inhibition,"[27]; cisplatin combination, at 5 µM",48.4%
same,inhibition,"[27]; measured here: BGB IC40 combination 0.05 uM, at 0.05 µM",22.9%
same,inhibition,"[27]; single agent, at 5 µM",62.7%
same,inhibition,[28]; at 0.5 µM,21.7% (inactive)
same,inhibition,"[28]; cisplatin combo, at 5 µM",29.2%
same,inhibition,"[28]; measured here: BGB IC40 combination, at 0.05 µM",11.1%
same,inhibition,[28]; [33],20.9%
same,inhibition,"[28]; single agent, at 5 µM",18.7%
same,inhibition,[29]; at 0.5 µM,74.4% (inactive)
same,inhibition,[29]; [31],70.7%
same,inhibition,[29]; [32],76.3%
same,inhibition,"[29]; single agent, at 0.05 µM",49.3%
same,inhibition,"[29]; single agent, at 5 µM",85.7%
